Test [1] is described as follows: inhibitors of TNFa-induced NFkB p65 translocation, primary screen, imaging, HUVEC, MLSMR starter and 10KST1 sets (AID 438;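 active = inhibition above 20% together with a positive visual image hit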;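 also: compound added about 3h40 before a 20 min TNFalpha stimulation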;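 as to inhibition: signal is the nuclear over cytoplasmic p65 intensity ratio per well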). The conditions noted are these: HUVEC TNFa-induced p65 nuclear translocation; cell count: measured here: nuclei count (cytotoxicity indicator), at 2.08 µM; inhibition: at 2 µM, stronger effect = higher value, 0% TNFa-plus-vehicle, 100% no-TNFa wells.
The nature of test [2]: reduction of polyQ htt aggregates in cells – imaging, exon1htt(103Q)mCFP cells, high-content imaging, primary screen (AID 483;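 active = visual image review flags a hit and inhibition of aggregation exceeds 20%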;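 also: compound exposure lasted 3 days before fixation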;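 as to nuclei count: percent of the per-plate median nuclei count of sample wells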). Particulars: exon1htt(103Q)mCFP cell line, aggregate imaging, at 2 µM; inhibition of aggregation: stronger effect = higher value; nuclei count: measured here: cell count, toxicity.
Test [3] can be described thus: endothelial E-selectin expression blockers – imaging, HUVEC, immunofluorescence, MLSMR starter and 10KST1 sets, primary screen (AID 487;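 active = visually confirmed hit in the image check and inhibition above 20%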;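 as to inhibition: signal is fraction of cell area covered by stained E-selectin grains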;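 as to nuclei count: 100% = median nuclei count of all wells on the same plate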). The conditions noted are these: HUVEC TNFalpha-induced E-selectin immunofluorescence imaging, at 2 µM; inhibition: stronger effect = higher value; nuclei count: measured here: cell number, toxicity.
The nature of test [4]: Primary imaging screen for DUSP6 inhibitors that restore phospho-Erk in transfected HeLa cells, chemical complementation (AID 609;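 active = compounds giving at least 50% inhibition in the cell-based MKP-3 phosphatase rescue imaging test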;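 as to inhibition: phospho-Erk level distribution per well compared with pooled transfected vehicle control wells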). The conditions noted are these: HeLa MKP-3 transfected, phospho-Erk imaging KS statistic, at 10 µM, cells stimulated with TPA for 15 min.
For test [5], the target named is Dual specificity protein phosphatase 6 (Homo sapiens) (UniProt Q16828). Described as above. The conditions noted are these: HeLa MKP-3 transfected, phospho-Erk imaging KS statistic; at 10 µM; stronger effect = higher value; cells stimulated with TPA for 15 min.
Dual specificity protein phosphatase 6 (Homo sapiens), sequence (Q16828 whole entry, looked up): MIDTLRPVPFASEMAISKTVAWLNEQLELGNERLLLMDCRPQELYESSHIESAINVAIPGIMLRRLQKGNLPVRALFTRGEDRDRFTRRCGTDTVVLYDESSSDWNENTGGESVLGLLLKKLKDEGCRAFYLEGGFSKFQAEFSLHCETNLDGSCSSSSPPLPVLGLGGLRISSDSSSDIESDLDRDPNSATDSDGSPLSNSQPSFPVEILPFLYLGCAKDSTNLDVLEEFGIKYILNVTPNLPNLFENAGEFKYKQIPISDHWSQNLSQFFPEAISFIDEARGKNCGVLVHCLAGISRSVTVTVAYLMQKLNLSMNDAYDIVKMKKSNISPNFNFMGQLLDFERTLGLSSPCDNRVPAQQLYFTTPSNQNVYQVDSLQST
Test [6] addresses Voltage-gated potassium channel subunit beta-2 (Rattus norvegicus) (UniProt P62483). Put plainly: inhibitors of rat Kvbeta2 reductase activity – biochemical, NADPH fluorescence, primary screen (AID 622;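 active = fluorescence slope higher than the sample average by over 3 SD, cut at about -0.22 in these data, passing the limit was not always enough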;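 also: slope of raw intensity against log time taken from 70 to 1610 s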). The conditions noted are these: recombinant KvBeta, 4-cyanobenzaldehyde reduction, at 10 µM, stronger effect = higher value.
Test [7] shares this target. Put plainly: enhancers of rat Kvbeta2 NADPH turnover – biochemical, NADPH fluorescence, primary screen (AID 623;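 active = NADPH fluorescence slope more negative than the mean of all samples by about 3 SD, 99.7% confidence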;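 also: fluorescence intensity change per second fitted from 20 to 320 s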). The conditions noted are these: Recombinant KvBeta, NADPH fluorescence decrease slope, 10 min; at 10 µM; stronger effect = lower value.
The target in test [8] is Alpha-2C adrenergic receptor (Homo sapiens) (UniProt P18825). Put plainly: compounds altering alpha2C-coupled GIRK flux – cell-based, HEK293 alpha2C/GIRK1/2, thallium flux, primary screen (AID 624;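 active = fluorescence slope after compound addition differing from the mean of all screened samples at 99.7% confidence, in either direction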;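 also: slope of fluorescence ratio to pre-addition baseline per second over 15 to 24 s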). The conditions noted are these: thallium flux BTC fluorescence, at 10 µM, actives lie on both sides.
Alpha-2C adrenergic receptor (Homo sapiens), sequence (P18825 whole entry, looked up): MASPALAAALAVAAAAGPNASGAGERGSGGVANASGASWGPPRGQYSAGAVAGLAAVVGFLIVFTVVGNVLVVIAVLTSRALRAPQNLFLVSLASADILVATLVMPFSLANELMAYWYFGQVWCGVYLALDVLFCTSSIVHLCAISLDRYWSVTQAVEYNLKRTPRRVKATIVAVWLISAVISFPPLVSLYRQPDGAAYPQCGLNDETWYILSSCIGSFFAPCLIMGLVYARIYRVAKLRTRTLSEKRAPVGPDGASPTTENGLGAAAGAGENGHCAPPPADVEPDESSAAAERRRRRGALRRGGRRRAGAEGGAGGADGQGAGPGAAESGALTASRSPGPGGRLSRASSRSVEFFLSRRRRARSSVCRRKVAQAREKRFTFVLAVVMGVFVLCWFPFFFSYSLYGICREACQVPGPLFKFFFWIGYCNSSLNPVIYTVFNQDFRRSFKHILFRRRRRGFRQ
A short description of test [9]: inhibitors of larval lipid processing in zebrafish, primary screen, whole organism, PED6 fluorescence, gall bladder and intestine (AID 686;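 active = a full or partial loss of lipid-probe fluorescence in the fish gall bladder, intestine or both, judged by eye; inactive = no fluorescence loss, or compound toxic to the fish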;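 also: larvae 5 to 7 days old with five fish per well; signal comes from phospholipase A2 cleavage of quenched PED6 carried via bile; overnight exposure to compound and PED6 before scoring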). Particulars: Zebrafish larvae PED6 lipid processing, fluorescence scoring; screened at 20 µM (by protocol).
The nature of test [10]: loss of swimming-algae plug formation – whole organism, Chlamydomonas reinhardtii, WT vs cilia-less mutant, absorbance, 96-well, primary screen (AID 463189).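 Also: 0% = wild type cc124 cells in DMSO and 100% = ciliumless bld1 mutant cells.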 Particulars: Chlamydomonas reinhardtii gravitaxis, OD600 absorbance, 2 days; at 10 µM; stronger effect = higher value.
Test [11] can be described thus: blockers of RIG-like receptor reporter activation – cell-based, Sendai virus stimulus, luciferase, 10K MLSCN set, TLR/RLR signaling modifier project, primary screen (AID 602276;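 active = inhibition at or above 50% at 10 µM; inactive = inhibition below 50%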;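 also: firefly luciferase from ISG56 promoter only with Renilla not read in this screen; 0% = Sendai virus plus DMSO and 100% = medium plus DMSO without virus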). Particulars: HEK293 RL24 IRF3 luciferase reporter, at 10 µM, stronger effect = higher value.
A short description of test [12]: TLR3 IRF3 reporter activation blockers – cell-based, poly I:C stimulus, luciferase, 10K MLSCN set, primary screen (AID 602277;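 active = inhibition of the reporter signal at or above 50%; inactive = inhibition below 50%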). Particulars: HEK293-TLR3 RL24 IRF3 luciferase reporter, at 10 µM, stronger effect = higher value. For orientation: Reporter assays use an easily measured gene product as a stand-in for the process of interest.
Where [13] appears, read: measured here: cell density z-score.
[14] abbreviates: measured here: nuclear c-Myc green intensity z-score.
Setting [15] is: measured here: nuclear pErk red intensity z-score, stronger effect = higher value.

The structures appear in SMILES notation. Where “and” joins values, the source holds several entries; their conditions need not be identical. Equal entries are not always repeated. A structure can be active in one record and inactive in another. Calls of active or inactive are those of the source.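 The calls were made as follows, unless noted: active = inhibition at or above 50% relative to wild type and mutant plate controls; inactive = inhibition below 50%.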

The inhibition is the change of the read-out against control, counted positive when it falls.

Voltage-gated potassium channel subunit beta-2 (Rattus norvegicus), sequence (P62483 whole entry, looked up): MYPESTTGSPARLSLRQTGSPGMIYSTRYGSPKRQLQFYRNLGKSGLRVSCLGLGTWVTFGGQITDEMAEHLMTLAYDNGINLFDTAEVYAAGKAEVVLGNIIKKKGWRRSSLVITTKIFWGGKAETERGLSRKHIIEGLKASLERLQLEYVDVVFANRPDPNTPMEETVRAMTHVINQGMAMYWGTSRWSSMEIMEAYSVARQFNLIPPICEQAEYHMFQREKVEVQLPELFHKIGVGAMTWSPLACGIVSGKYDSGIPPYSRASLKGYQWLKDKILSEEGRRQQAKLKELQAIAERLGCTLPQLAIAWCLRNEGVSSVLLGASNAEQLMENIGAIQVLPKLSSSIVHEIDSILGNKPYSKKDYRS

With `COc1ccc(Cl)cc1C(=O)NCCc1ccc(S(=O)(=O)NC(=O)NC2CCCCC2)cc1`, in test [1], the cell count was 517. In addition, the inhibition in test [1] was -3.1% (inactive); in test [3], 48.6% (inactive); in test [5], 5.79% (inactive); in [10] it was 3.54% (inactive) and -10.9% (inactive); in test [11], 19.2% (inactive); in test [12], 42.8% (inactive). In addition, the inhibition of aggregation in test [2] was -17.2% (inactive). In addition, the nuclei count came to 105% in test [2] and 80.7% in test [3]. In addition, the values for the z-score in [4] (setting [13]), in test [4] (setting [14]) and in test [4] (setting [15]) were 0.545, -1.59 and -0.882, respectively. In test [6], the fluorescence slope is -0.462 (inactive). Further, the NADPH fluorescence slope in test [7] was -5.3e-05 (inactive). In addition, the slope in test [8] is 0.00532 (inactive). The compound was classed as inactive in test [9].
`Cc1c(OCC(F)(F)F)ccnc1CS(=O)c1nc2ccccc2[nH]1` (stereo not given): the cell count in test [1] stood at 654. The inhibition is 0.3% (inactive) in test [1]; -74.2% (inactive) in test [3]; 14.6% (inactive) in [5]; -14.9% (inactive) and -4.97% (inactive) in test [10]; -45.4% (inactive) in test [11]; -64.9% (inactive) in test [12]. Further, in test [2], the inhibition of aggregation is 8.2% (inactive). Besides, the nuclei count was found to be 77.3% in test [2] and 98.2% in test [3]. Also, the z-score was 1.3 in test [4] (setting [13]), -0.826 in test [4] (setting [14]) and -0.353 in test [4] (setting [15]). Further, the fluorescence slope in test [6] was -0.466 (inactive). The NADPH fluorescence slope in [7] was -3.7e-05 (inactive). For the same compound, the slope in test [8] is 0.00411 (inactive). In addition, the compound was called inactive in test [9].
For the compound `NC(N)=NS(=O)(=O)c1ccc(N)cc1`, in [1], the cell count is 630. In addition, the inhibition in [1] was 0.4% (inactive); in test [3], -107% (inactive); in test [5] it was 14.6% (inactive); in test [10], -2.06% (inactive); in test [11], 18.4% (inactive); in test [12], 34.4% (inactive). For the same compound, the inhibition of aggregation in test [2] is 9.4% (inactive). Moreover, the nuclei count in test [2] was 99.7%; in [3], 136%. The z-score in test [4] (setting [13]) is 0.695; in test [4] (setting [14]), -0.407; in test [4] (setting [15]), -0.348. Further, in [6], the fluorescence slope is -0.497 (inactive). Also, the NADPH fluorescence slope in test [7] is -7.4e-05 (inactive). Also, the slope in test [8] was 0.00546 (inactive). In addition, the call in [9] was inactive.
Take `CCCCCCCCNC(C)C(O)c1ccc(SC(C)C)cc1` (stereo not given): the cell count in test [1] was 561. Moreover, the inhibition in test [1] was -16% (inactive); in test [3], -40.8% (inactive); in test [5] it was 25.1% (inactive); in test [10], 151% (active); in test [11] it was 19.5% (inactive); in [12], -3.66% (inactive). Moreover, in test [2], the inhibition of aggregation was -10.4% (inactive). Also, the values for the nuclei count in [2] and in [3] were 105% and 112%, respectively. In addition, the figures for the z-score in test [4] (setting [13]), in test [4] (setting [14]) and in test [4] (setting [15]) were 1.06, -0.321 and -0.268, respectively. Further, in [6], the fluorescence slope is -0.477 (inactive). Besides, the NADPH fluorescence slope in test [7] is -6.9e-05 (inactive). For the same compound, the slope in test [8] is 0.00365 (inactive). The call in [9] was inactive.
Regarding `Cc1ccc(S(=O)(=O)NCC(=O)OCN2C(=O)c3ccccc3C2=O)cc1`, the cell count in test [1] is 416. Moreover, the inhibition is -4.7% (inactive) in test [1]; -23.1% (inactive) in test [3]; 7.93% (inactive) in test [5]; 45.3% (inactive) in [10]; 11.3% (inactive) in [11]; -3.4% (inactive) in [12]. Besides, the inhibition of aggregation in test [2] is -19.8% (inactive). In addition, the nuclei count in test [2] is 85.7%; in test [3], 93.4%. Besides, the z-score in test [4] (setting [13]) was -0.341; in [4] (setting [14]), -0.796; in test [4] (setting [15]), 0.197. Also, the fluorescence slope in test [6] was -0.574 (inactive). The NADPH fluorescence slope in test [7] was 4e-05 (inactive). Also, the slope in test [8] was 0.00572 (inactive). Further, in test [9], the outcome was inactive.
Take `Cc1nc(/N=C(\N)Nc2ccccc2)nc2ccccc12`: in test [1], the cell count was found to be 304. The inhibition in test [1] was 2.5% (inactive); in test [3], -112% (inactive); in [5], -0.624% (inactive); in test [10], 7.3% (inactive); in test [11], -6.34% (inactive); in test [12] it was -21.7% (inactive). In test [2], the inhibition of aggregation is -14% (inactive). Also, the nuclei count came to 103% in test [2] and 110% in test [3]. The z-score came to 0.361 in test [4] (setting [13]), 0.688 in test [4] (setting [14]) and 0.354 in test [4] (setting [15]). Also, the fluorescence slope in test [6] was -0.38 (inactive). The NADPH fluorescence slope in test [7] is 2.3e-05 (inactive). Besides, the slope in test [8] is 0.0057 (inactive). The compound was called inactive in test [9].
In the case of `C[C@]12CCC(=O)C=C1CC[C@@H]1[C@@H]2C(=O)C[C@@]2(C)[C@H]1CC[C@]2(O)C(=O)CO`, in test [1], the cell count is 603. Besides, the inhibition in test [1] is -6% (inactive); in [3], -119% (inactive); in test [5] it was -4.44% (inactive); in test [10] it was -0.81% (inactive) and 2.73% (inactive); in test [11] it was 10.2% (inactive); in test [12], 21.1% (inactive). Also, the inhibition of aggregation in [2] is 21.4% (inactive). For the same compound, the nuclei count came out at 102% in test [2] and 120% in test [3]. Besides, the z-score in [4] (setting [13]) was -0.503; in [4] (setting [14]), -1.16; in test [4] (setting [15]) it was 1.19. The fluorescence slope in [6] was -0.503 (inactive). For the same compound, the NADPH fluorescence slope in test [7] was -3.1e-05 (inactive). Further, in [8], the slope was 0.00463 (inactive). For the same compound, the result in test [9] was inactive.
Turning to `Cc1nc2sccn2c(=O)c1CCN1CCC(=C(c2ccccc2)c2ccc(F)cc2)CC1`, the cell count in test [1] came out at 635. The inhibition is -7.7% (inactive) in test [1]; -100% (inactive) in test [3]; 17.3% (inactive) in test [5]; 24.7% (inactive) and 164% (active) in [10]; 18.4% (inactive) in [11]; 19.4% (inactive) in [12]. Moreover, in [2], the inhibition of aggregation is 5% (inactive). For the same compound, the nuclei count stood at 114% in test [2] and 123% in [3]. Further, the z-score in test [4] (setting [13]) is -1.15; in [4] (setting [14]), 0.767; in [4] (setting [15]), 0.616. Also, the fluorescence slope in test [6] is -0.433 (inactive). Moreover, in [7], the NADPH fluorescence slope was -1.2e-05 (inactive). The slope in test [8] was 0.00383 (inactive). The call in [9] was inactive.
Take `CC(=O)OC(C)C[N+](C)(C)C` (stereo not given): the cell count in test [1] is 551. Moreover, the inhibition in [1] is 2.7% (inactive); in [3], -37.2% (inactive); in test [5], 5.42% (inactive); in test [10] it was 4.19% (inactive) and 8.31% (inactive); in test [11], 8.52% (inactive); in test [12], 29.7% (inactive). Further, in test [2], the inhibition of aggregation is -10.4% (inactive). Besides, the nuclei count in test [2] worked out at 93.2%; in test [3], 109%. The z-score was -0.162 in [4] (setting [13]), 0.661 in test [4] (setting [14]) and -1.46 in test [4] (setting [15]). Further, in test [6], the fluorescence slope is -0.469 (inactive). The NADPH fluorescence slope in test [7] was -5.5e-06 (inactive). The slope in test [8] is 0.0149 (active). Besides, the result in test [9] was inactive.
Regarding `CCCCC1C(=O)N(c2ccccc2)N(c2ccccc2)C1=O`, the cell count in [1] was determined as 638. Moreover, the inhibition in test [1] is 4.6% (inactive); in [3], -26.6% (inactive); in test [5], 8% (inactive); in test [10] it was 5.13% (inactive) and -8.61% (inactive); in test [11], 19.9% (inactive); in test [12], 41.2% (inactive). For the same compound, in [2], the inhibition of aggregation was -5.9% (inactive). The results for the nuclei count in test [2] and in test [3] were 96.9% and 109%, respectively. Moreover, the z-score was 1.68 in test [4] (setting [13]), -0.325 in test [4] (setting [14]) and -0.291 in test [4] (setting [15]). The fluorescence slope in test [6] is -0.483 (inactive). In test [7], the NADPH fluorescence slope was -4.2e-05 (inactive). Moreover, the slope in test [8] was 0.00446 (inactive). Moreover, the result in [9] was inactive.
